Cl transport mod: modulators of human KCC2 chloride dependent transport; B-score of Tl+ flux slope (higher = more flux/activation; lower = inhibition) at 10 µM; hit rate 2.2% among 190,000; KCC2 cells, thallium flux FluoZin-2 fluorescence;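 active means thallium flux slope and its plate-corrected score both differing from the plate sample mean at a set confidence after two filtering rounds, in either direction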;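 further: slope of fluorescence scaled to starting intensity during 10 to 20 s after thallium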
Target sequence (Q9H2X9 whole entry, looked up): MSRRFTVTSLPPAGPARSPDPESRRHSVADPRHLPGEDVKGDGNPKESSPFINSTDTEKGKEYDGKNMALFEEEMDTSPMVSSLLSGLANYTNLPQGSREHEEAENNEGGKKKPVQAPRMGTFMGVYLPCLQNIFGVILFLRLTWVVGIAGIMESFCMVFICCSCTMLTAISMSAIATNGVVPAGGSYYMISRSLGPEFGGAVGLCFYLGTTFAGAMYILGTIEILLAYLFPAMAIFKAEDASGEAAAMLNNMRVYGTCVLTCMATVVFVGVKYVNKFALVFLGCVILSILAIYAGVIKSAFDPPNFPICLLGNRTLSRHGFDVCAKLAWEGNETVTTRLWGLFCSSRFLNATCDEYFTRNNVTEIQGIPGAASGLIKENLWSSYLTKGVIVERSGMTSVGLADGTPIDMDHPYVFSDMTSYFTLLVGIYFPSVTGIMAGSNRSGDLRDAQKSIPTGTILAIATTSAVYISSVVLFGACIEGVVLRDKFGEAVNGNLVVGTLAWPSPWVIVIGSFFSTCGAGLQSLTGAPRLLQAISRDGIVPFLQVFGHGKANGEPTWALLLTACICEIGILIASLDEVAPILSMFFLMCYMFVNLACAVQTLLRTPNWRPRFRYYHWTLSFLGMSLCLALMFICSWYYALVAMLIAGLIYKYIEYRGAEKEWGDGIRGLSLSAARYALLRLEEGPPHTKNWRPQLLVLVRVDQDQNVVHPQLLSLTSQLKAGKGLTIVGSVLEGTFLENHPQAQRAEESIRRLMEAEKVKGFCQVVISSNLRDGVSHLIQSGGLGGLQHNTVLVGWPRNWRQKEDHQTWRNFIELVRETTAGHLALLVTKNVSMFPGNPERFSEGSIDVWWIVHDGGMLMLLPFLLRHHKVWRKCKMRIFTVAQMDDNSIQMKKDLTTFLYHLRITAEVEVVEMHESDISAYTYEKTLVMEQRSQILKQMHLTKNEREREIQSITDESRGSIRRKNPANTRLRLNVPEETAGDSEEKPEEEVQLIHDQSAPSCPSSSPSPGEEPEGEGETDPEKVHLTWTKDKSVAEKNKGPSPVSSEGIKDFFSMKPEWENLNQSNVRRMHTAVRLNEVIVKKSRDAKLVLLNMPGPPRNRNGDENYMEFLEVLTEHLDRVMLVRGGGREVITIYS
L major viab: Leishmania major promastigote growth inhibition; inhibition, % at 10 µM; hit rate 9% among 200,000; Leishmania major promastigotes, resazurin fluorescence viability; in the data active means inhibition above about 50%;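 further: promastigotes grown with compound for 44 hours at 28 °C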
Calpain2 inh: blocks pig calpain II enzyme activity | purified calpain II, fluorogenic peptide substrate, 30 min | AID 1236 | hit rate 0.37% among 220,000 | inhibition, % at 16 µM;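 active means inhibition above about 50%, limit read from the data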
ROMK mod: modulators of human ROMK potassium channel | P48048 | hit rate 2% among 130,000 | B-score at 10 µM | Tet-inducible ROMK, thallium flux fluorescence; actives lie on both sides;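 active means signal ratio slope over the read window, or its plate-corrected B-score, at least 3 SD from the plate mean, either direction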;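 further: B-score of the F/F0 ratio slope over 7 to 12 s after thallium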
WT yeast gro inh: growth inhibition of WT yeast, mitochondrial fusion screen; mitochondrial fusion phenotypic screen, WT strain; inhibition, % at 10 µM; hit rate 2.1% among 190,000; AID 1362; in the data active means inhibition above about 58%; tested in S. cerevisiae
An asterisk follows results filed as active; i = inactive; nt = not tested or not shown. Sampled rows, rich in hits. Any-hit rate of the full collection: about 12%.

SMILES	Cl transport mod	L major viab	Calpain2 inh	ROMK mod	WT yeast gro inh
CCOc1ccc(S(=O)(=O)NN=C2CCN(C(C)=O)CC2)cc1	-0.0163	-4.7	2.4	-1	14.4
Clc1ccc(C[n+]2cc(-c3ccccc3)n3c2CCC3)cc1Cl	1.34	99.2*	25.0	nt	1.0
O=C(Nc1ccc(F)cc1)Nc1cc(OCC(F)(F)F)cc(OCC(F)(F)F)c1	0.459	98.8*	25.4	0.297	20.3
CCOc1cc(C(=S)N2CCCC2)ccc1OC(=O)Cc1ccc(F)cc1	-4.45	-5.3	-5.5	0.406	9.2
O=C(Oc1c(-c2ccccc2Cl)oc2ccccc2c1=O)c1ccc(Cl)cc1	0.535	54.9*	18.7	-0.116	18.3
Cc1cccc(N2CCN(C(=O)c3ccc(CS(=O)(=O)c4ccccc4C)o3)CC2C)c1 (stereo not given)	-0.983	58.9*	-1.1	1.33	51.2
Cn1cc(C(=O)N/N=C/c2c(O)ccc3ccccc23)ccc1=O	-0.413	99.3*	-11.6	-2.97	1.8
O=C(CSCC(=O)N1CCCCC1)Nc1nc(-c2ccccc2)c(-c2ccccc2)s1	2.18	7.1	-16.1	-1.41	60.3*
Cc1ccc(C(=O)/C=C\C(=O)c2ccc(C)cc2)cc1	0.972	100.5*	-9.6	-1.17	69.7
CC1CCCC(NC(=S)NC(=O)c2ccccc2Br)C1C (stereo not given)	23*	-1.2	-4.3	0.0729	63.2*
CSc1nc(Sc2ccccc2Cl)c2ccccc2n1	nt	-1.5	-17.1	nt	67.8*
COc1ccc(CCNC(=O)Cn2cnc3scc(-c4ccccc4)c3c2=O)cc1OC	-0.0815	3.0	24.3	-0.773	0.3
C=CCNC(=S)N/N=C/c1cccc([N+](=O)[O-])c1	1.18	-4.6	63.5*	-1.17	5.5
NC(=O)C1=C[C@H](c2ccc(Br)cc2)C[C@H](OCc2ccc(CO)cc2)O1	0.108	-3.5	-16.1	nt	1.6
Cc1nnc(N/N=C/c2cccc(OCc3ccc(Cl)c(Cl)c3)c2)n1N	0.174	72.5*	-6.5	nt	29.1
CC(=O)Nc1cc(C(=O)N(C)Cc2ccco2)ccc1Sc1ccc(C)cc1	-0.638	-3.8	6.9	nt	17.5
COc1ccc(C2=NN(C(=S)Nc3ccccc3)C(c3ccccc3)C2)cc1 (stereo not given)	0.0327	96.0*	-9.1	0.0361	40.7
O=C(/C=C\c1ccc2c(c1)OCO2)Nc1nnc(SCC(=O)OCc2ccccc2)s1	0.481	91.7*	-30.8	-0.0309	-4.9
CN(Cc1cn(C)nc1-c1ccc(Oc2ccccc2)cc1)CC1COCCO1 (stereo not given)	nt	84.8*	19.8	-0.772	9.4
CCOc1ccc(/C=C/C(O)=C2/C(=O)N(C)C3(C)CC2c2ccccc2O3)cc1OC (stereo not given)	-1.54	65.0*	-5.3	1.33	26.3
O=C(O)CCn1c(=O)n(CCC(=O)O)c(=O)n(CCC(=O)O)c1=O	0.472	-5.3	-13.4	-0.0592	-3.4
CCOC(=O)c1nc(-c2ccc(OC)c(OC)c2)no1	2.11	-6.4	-20.5	-0.574	4.2
Cc1nn(-c2ccc(Cl)cc2)c2sc(C(=O)N3CCN(C(=O)c4ccco4)CC3)cc12	nt	nt	nt	nt	3.6
C#CCOC(=O)CCCNc1ccc([N+](=O)[O-])cc1[N+](=O)[O-]	-0.477	-2.9	-100.5	0.415	-8.7
Cc1ccnc(SCc2cc(=O)c(OC(=O)c3ccc(Cl)c([N+](=O)[O-])c3)co2)n1	-2.64	96.1*	28.3	-2.15	16.8
SMILES	Cl transport mod	L major viab	Calpain2 inh	ROMK mod	WT yeast gro inh
CCOC(=O)N1CCN(CC(O)c2ccc3cc[nH]c3c2)CC1 (stereo not given)	1.5	70.2*	-3.1	nt	-1.1
CC(C)(C)C(=O)/C(=C/c1ccncc1)n1cncn1	0.591	100.3*	-22.2	-1.78	3.3
O=c1nc2n(c3cc(Cl)c(S(=O)(=O)N4CCOCC4)cc13)CCCCC2	0.501	3.9	-10.9	nt	-9.1
CCOC(=O)c1c(C)oc2ccc(OCc3cc(C(=O)OC)oc3C)cc12	nt	-3.7	-3.7	-0.321	16.3
COC(=O)C1=C(C(=O)OC)[C@@H]2N(C)c3ccccc3[C@@]23C[C@@H](C(=O)OC)N(C(=O)COCc2ccccc2)C3=N1	0.607	nt	-51.4	nt	nt
CCc1ccc(NC(=S)NC2CC3CCC(C2)N3Cc2ccco2)cc1 (stereo not given)	-0.336	94.1*	-2.4	nt	-2.0
C=CCc1cc(C)ccc1OCCOCCn1ccnc1	-0.396	96.8*	-11.0	-0.0628	34.1
CCO[C@@H]1OC(C(=O)NCc2ccccc2)=C[C@H](C2CCCCC2)[C@H]1CCCO	-0.323	50.7*	17.6	nt	7.1
CCC1=Nc2cc(C(=O)NCc3ccco3)ccc2Sc2ccc(Cl)cc21	0.94	68.3*	-27.6	1.1	24.2
O=C(/C=C/c1cccc([N+](=O)[O-])c1)NCCN1CCOCC1	0.386	9.6	-25.4	nt	4.8
Cc1cc(NC(=O)CCOc2ccc(F)cc2)no1	nt	nt	30.0	nt	nt
Nc1nc(-c2ccccc2)cn1N	-0.0645	3.2	16.2	nt	10.2
Cc1ccc(C2=NN(C(=O)c3cccs3)C(c3ccccc3O)C2)cc1 (stereo not given)	0.0186	13.4	-25.7	1.27	13.7
CCOC(=O)N1CCN(CCC(=O)Nc2ccc(Br)cc2)CC1	-2.4	3.8	-5.1	0.411	-14.9
Cc1ccc(C#CC[N+](C)(C)CC#Cc2ccccc2)cc1	-0.0593	100.1*	1.7	-2.51	6.7
O=C(NNC1=NC2(CCCC2)Cc2ccccc21)c1cccnc1	-0.156	9.9	2.7	nt	-3.2
CC(=O)c1ccc(NC(=O)Nc2ccc(Br)cc2C)cc1	1.36	-4.0	18.9	-0.957	-5.4
CC(C)C(NC(=O)c1ccc2c(c1)OCO2)C(=O)N/N=C/c1cccs1 (stereo not given)	0.947	-4.2	-3.0	-0.726	-9.3
COc1cc(/C=N/NC(=O)c2ccc(O)cc2)ccc1Oc1ccc([N+](=O)[O-])cn1	-0.172	-4.4	25.7	-0.82	0.5
CCc1ccc2[nH]c(=O)c(CN(CCN(C)C)C(=O)Nc3ccccc3OC)cc2c1	-0.0208	3.1	-14.4	nt	5.5
C#CCn1c(=NC(=O)c2ccc(S(=O)(=O)N3CCCc4ccccc43)cc2)sc2cc(S(N)(=O)=O)ccc21	0.229	99.5*	-24.4	-0.655	6.9
CC1=CC(C)(C)N2C(=O)C3(C(C#N)=C(N)Oc4cc(O)ccc43)c3c(C)c(C)cc1c32 (stereo not given)	nt	53.7*	-3.2	-1.73	6.9
COc1ccc2c(c1)C(=O)[C@H](O)[C@@H](c1ccc(OC)c(Br)c1)O2	-0.735	98.8*	-87.3	-0.0267	11.7
Cc1cc(C)nc(NS(=O)(=O)c2ccc(N=Cc3c(C)[nH]n(-c4ccccc4)c3=O)cc2)n1	-0.874	-1.7	-0.1	-0.0301	11.8
O=C(c1cn(-c2ccccc2)nc1-c1cccs1)N1CCN(c2ccccn2)CC1	-0.418	57.4*	-28.1	-1.99	45.4
Cc1cc(NC(=O)c2ccc(S(=O)(=O)N3CCOCC3)cc2)no1	1.28	54.3*	-25.5	-0.086	-2.1
CCC(=O)N(C1=C(NC(C)C)C(=O)c2ccccc2C1=O)C(C)C	0.405	4.5	2.1	nt	-15.9
N/C(=N\OC(=O)c1ccc2c(c1)OCO2)c1ccncc1	0.466	nt	12.3	0.734	nt
CCOC(=O)c1c(NC(C)=O)sc2c(OC)c(Br)ccc12	nt	-1.5	-13.6	-0.0609	nt
